The sample as a whole holds a higher share of hits than the screen did.
ALOX15B inhib: qHTS Assay for Inhibitors of 15-hLO-2 (15-human lipoxygenase 2); Polyunsaturated fatty acid lipoxygenase ALOX15B (Homo sapiens), O15296; purified 15hLO-2, xylenol orange hydroperoxide absorbance; Potency, µM (highest dose often 57.1 µM), without a hit: at the highest dose activity change, negative = inhibition, usual class: inhibitors; hit rate 0.56% among 110,000; AID 881, 2007; also: nearly all actives have a fitted effect of over 60% in size
Target sequence (O15296 whole entry, looked up): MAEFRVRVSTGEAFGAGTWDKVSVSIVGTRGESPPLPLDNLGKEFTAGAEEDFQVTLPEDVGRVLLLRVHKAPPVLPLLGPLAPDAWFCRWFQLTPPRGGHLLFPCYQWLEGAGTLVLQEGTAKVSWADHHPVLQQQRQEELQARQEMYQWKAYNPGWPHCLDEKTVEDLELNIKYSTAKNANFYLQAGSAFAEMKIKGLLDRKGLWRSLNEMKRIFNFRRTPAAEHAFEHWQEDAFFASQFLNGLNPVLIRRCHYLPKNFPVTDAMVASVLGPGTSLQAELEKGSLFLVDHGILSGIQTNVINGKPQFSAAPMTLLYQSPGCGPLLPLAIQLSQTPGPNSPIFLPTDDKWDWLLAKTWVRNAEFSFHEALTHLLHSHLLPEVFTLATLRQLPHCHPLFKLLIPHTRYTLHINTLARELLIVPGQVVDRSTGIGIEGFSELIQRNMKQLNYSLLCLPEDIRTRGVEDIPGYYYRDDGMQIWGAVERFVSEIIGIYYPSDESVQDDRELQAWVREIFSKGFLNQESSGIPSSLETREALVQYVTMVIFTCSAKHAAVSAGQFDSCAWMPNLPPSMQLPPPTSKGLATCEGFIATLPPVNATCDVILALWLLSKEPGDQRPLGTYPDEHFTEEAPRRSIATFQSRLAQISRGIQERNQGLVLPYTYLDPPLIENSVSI
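Enzyme 50 nM, AA 45 uM, 25 mM Hepes pH 7.5 + 0.01% Triton X-100; cpd preinc 15 min RT, rxn 90 min RT; stop/detect with 200 uM XO + 300 uM Fe(II) in 50 mM H2SO4, 30 min; A573/A405.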
ALOX12 inhib: qHTS Assay for Inhibitors of 12-hLO (12-human lipoxygenase). purified 12-hLO, xylenol orange hydroperoxide absorbance. Potency, µM (top dose mostly 57.1 µM), inactives show at the highest dose activity change, negative = inhibition, usual class: inhibitors. hit rate 0.12% among 150,000. AID 1452, 2008; also: nearly all actives have a fitted effect of over 55% in size
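Purified human 12hLO (150 nM), preincubated 15 min with compound, then 40 uM arachidonic acid for 30 min, room temperature, Hepes pH 7.0 with 0.01% Triton X-100. Hydroperoxide detected by ferrous iron/xylenol orange; 573/405 nm absorbance ratio gives reaction progress.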
* marks the source's active call; other numbers are inactive results; ! = not confirmed by another sample; [ ] = another dose, or the depositor's remark. Calls follow the shape of the dose curve; as a rule, active = well fitted curve in the direction sought with a large enough effect; inconclusive = small, poorly fitted or top-dose-only effect, or another doubt; inactive = no such curve, though single readings can be large; an effect the other way counts as inactive or inconclusive. % is scaled to controls: 0 for no effect and ±100 for the full control effect; potency is read from the fitted curve at half-maximal effect.

CC(=O)N1CCN(c2ccc(NC(=O)c3ccc(C(C)(C)C)cc3)cc2)CC1 was read as ALOX15B inhib 5%[11.4 µM] and ALOX12 inhib -3%.
For Clc1nc(Cl)nc(N(c2ccccc2)c2ccccc2)n1 the results were ALOX12 inhib -2%.
For COc1ccc(S(=O)(=O)Nc2ccc(O)c(Sc3ncn[nH]3)c2)cc1 the results were ALOX12 inhib -9%.
Screening Cc1ccc(C2CC(=O)N3CN(Cc4ccco4)CSC3=C2C#N)cc1 (stereo not given) returned ALOX15B inhib inconclusive and ALOX12 inhib -22%.
Screening Cc1ccc(S(=O)(=O)NNC(=O)CCC(=O)Nc2ccccc2)cc1 returned ALOX12 inhib 8%.
For Nc1nc(N2CCCCC2)nc(N(c2ccccc2)c2ccccc2)n1 the results were ALOX15B inhib 2% and ALOX12 inhib -6%.
`CCOC(=O)Nc1ccc2c(c1)Nc1ccccc1S2` gave ALOX15B inhib 13µM* and ALOX12 inhib -10%.
For COc1cccc(C2CC(=O)N3CN(c4cccc(Cl)c4C)CSC3=C2C#N)c1OC (stereo not given) the results were ALOX15B inhib 13µM* and ALOX12 inhib inconclusive.
Screening CC(c1ccccc1)C1C(C#N)=C(N)SC(N)=C1C#N (stereo not given) returned ALOX15B inhib -14% and ALOX12 inhib -21%.
CN1CC[C@@]2(CCN3CCc4c(oc5ccccc45)[C@@H]3C2)N(C)C1=O was read as ALOX15B inhib 3% and ALOX12 inhib -5%.
Cc1ccc(S(=O)(=O)NNc2nc3ccccc3nc2C(F)(F)F)cc1 was read as ALOX15B inhib 7.9µM* and ALOX12 inhib inconclusive.
For NCCC[C@@](N)(C(=O)O)C(F)F the results were ALOX15B inhib 2% and ALOX12 inhib -4%.
For O=C(/C=C/c1ccc(O)c(O)c1)O[C@@H](C(=O)O)[C@@H](OC(=O)/C=C/c1ccc(O)c(O)c1)C(=O)O the results were ALOX15B inhib 9% and ALOX12 inhib -8%.
Screening O=c1c(O)c(-c2ccc(O)c(O)c2)oc2ccccc12 returned ALOX15B inhib 13µM* and ALOX12 inhib inconclusive.
Screening CCOC(=O)C1(C)/C(=N/Nc2cccc(Cl)c2)C(=O)C(=O)N1c1ccccc1 (stereo not given) returned ALOX15B inhib -21% and ALOX12 inhib 3.2µM*.
`COc1cccc(/C=N/NC(=O)c2cc(-c3ccc(C)cc3)n[nH]2)c1O` gave ALOX12 inhib -3%.
Screening CC(C)C[C@H](NC(=O)[C@@H](O)[C@@H](N)Cc1ccccc1)C(=O)O returned ALOX15B inhib -6% and ALOX12 inhib 3%.
For COc1ccc(S(=O)(=O)Nc2cc(Sc3ncn[nH]3)c(O)c3ccccc23)cc1 the results were ALOX15B inhib 4µM* and ALOX12 inhib inconclusive.
Screening COc1ccc(OC)c(C2CC(=O)N3CN(c4ccccc4F)CSC3=C2C#N)c1 (stereo not given) returned ALOX15B inhib 32µM* and ALOX12 inhib 32µM*.
`COc1ccccc1N1CSC2=C(C#N)C(c3ccc(SC)cc3)CC(=O)N2C1` (stereo not given) gave ALOX15B inhib 20µM* and ALOX12 inhib inconclusive.
For CC(=O)c1ccc2c(c1)Nc1ccccc1S2 the results were ALOX15B inhib -26% and ALOX12 inhib -25%.
`CC[C@]1(O)C[C@H]2CN(CCc3c([nH]c4ccccc34)[C@](C(=O)OC)(c3cc4c(cc3OC)N(C)[C@@H]3[C@](O)(C(=O)OC)[C@H](OC(C)=O)[C@]5(CC)C=CCN6CC[C@]43[C@@H]65)C2)C1` gave ALOX15B inhib 36% and ALOX12 inhib -12%.
`C[N+]1(CCC[N+]2(C)C[C@H]3[C@H](C2)[C@H]2C=C[C@@H]3CC2)CCOCC1` (stereo not given in full) gave ALOX15B inhib 6%[11.4 µM] and ALOX12 inhib 0%[11.4 µM].
For OCCN(CCO)c1nc(N2CCCCC2)c2nc(N(CCO)CCO)nc(N3CCCCC3)c2n1 the results were ALOX15B inhib 20µM*! and ALOX12 inhib -2%.
O=[N+]([O-])c1ccc(Cl)c(C2Nc3cccc4cccc(c34)N2)c1 was read as ALOX15B inhib 13µM* and ALOX12 inhib inconclusive.
COc1ccccc1N1C(=O)CC(Nc2ccc(N3CCOCC3)cc2)C1=O (stereo not given) was read as ALOX15B inhib -6% and ALOX12 inhib inconclusive.
Screening CCOc1cc(CNc2ccc(N3CCCC3)cc2)cc(Cl)c1OC returned ALOX12 inhib -9%.
Screening CC1(C)[C@@H]2CC[C@@]1(CS(=O)(=O)Nc1ccccc1)C(=O)C2 returned ALOX15B inhib -5%[11.4 µM] and ALOX12 inhib -1%[11.4 µM].
For COc1ccccc1CNc1ccc(N2CCCCC2)cc1 the results were ALOX15B inhib -13%[2.29 µM] and ALOX12 inhib -8%.
`COc1cccc(C2C(C#N)=C(N)Oc3cc(C)[nH]c(=O)c32)c1OC` (stereo not given) gave ALOX15B inhib -3% and ALOX12 inhib -6%.
Screening CC(/C=C1\N=C(SCc2ccccc2Cl)SC1=O)=C\c1ccccc1 returned ALOX15B inhib 25µM* and ALOX12 inhib -6%.
`C=CCN1CCc2c(cc(O)c(O)c2Br)[C@H](c2ccccc2)C1` gave ALOX15B inhib inconclusive and ALOX12 inhib -26%.
COC(=O)[C@@H]1[C@@H]2C[C@H]3c4[nH]c5ccccc5c4CCN3C[C@@H]2CC[C@@H]1OS(=O)(=O)O was read as ALOX15B inhib -5%[11.4 µM] and ALOX12 inhib 4%[11.4 µM].
Screening O=[N+]([O-])/C=C\c1cc2ccccc2[nH]1 returned ALOX15B inhib -10%[11.4 µM] and ALOX12 inhib -5%[11.4 µM].
For O=[N+]([O-])c1cccc(/C=N\Nc2ccc3ccccc3n2)c1O the results were ALOX15B inhib 42%[11.4 µM] and ALOX12 inhib -7%[11.4 µM].
For CN(C)c1ccc(N=Cc2ccco2)cc1 the results were ALOX15B inhib 32µM* and ALOX12 inhib inconclusive.
`COc1cccc(C2CC(=O)N3CN(c4ccccc4F)CSC3=C2C#N)c1` (stereo not given) gave ALOX15B inhib inconclusive and ALOX12 inhib -18%.
For C[C@H](CCC(=O)O)[C@H]1CC[C@]2(C)[C@@H]3C(=O)C[C@H]4C(C)(C)[C@@H](O)CC[C@]4(C)[C@H]3C(=O)C[C@@]12C the results were ALOX15B inhib -1%[11.4 µM] and ALOX12 inhib 1%[11.4 µM].
`CCOc1ccccc1N1C(=O)CC(Nc2ccc(N3CCOCC3)cc2)C1=O` (stereo not given) gave ALOX15B inhib 16µM* and ALOX12 inhib inconclusive.
COc1ccc2nc3c(nc2c1)C(=O)c1ccccc1-3 was read as ALOX12 inhib 3%.
`N#C/C(=C\c1ccc(O)c(O)c1)C(=O)NCCCCc1ccccc1` gave ALOX15B inhib 16µM* and ALOX12 inhib inconclusive.
For CN(C)CCN(C)C(=O)c1ccc(-n2c(=O)c(=O)[nH]c3ccccc32)cc1 the results were ALOX12 inhib 0%.
O=C1c2c(O)cc(O)cc2O[C@@H](c2ccc(O)c(O)c2)[C@H]1O was read as ALOX15B inhib -13% and ALOX12 inhib inconclusive.
`COc1ccc(OC)c(C2CC(=O)N3CN(c4ccc(C)c(Cl)c4)CSC3=C2C#N)c1` (stereo not given) gave ALOX15B inhib inconclusive and ALOX12 inhib -7%.
O=C(NCCO)c1ccc(Cc2nc3ccccc3[nH]2)cc1 was read as ALOX12 inhib 0%.

From PubChem BioAssay
